SW480 rerep – inducers of DNA re-replication in SW480 colon cancer cells; hit rate 1.8% among 340,000; AID 624297; SW480 DNA re-replication, Hoechst DNA content imaging, 48 h; Potency, µM (highest dose often 46.1 µM), usual class: activators; note: nearly all actives have a fitted effect of over 55% in size
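Cells (250 per well) received 23 nL compound or DMSO by pin tool and were kept 48 hr at 37 C, 5% CO2. Nuclei were then stained with Hoechst for 40 min and scanned for DNA content.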
ELG1 repair inh – inhibitors of ELG1-dependent DNA repair in HEK293T cells; HEK293T ELG1-luciferase reporter, luminescence, 16 h; DNA damage induced by 5-fluorouridine; Potency, µM (titrated, usually from 46.1 µM), hits mostly inhibitors; hit rate 2.3% among 330,000; note: nearly all actives have a fitted effect of over 55% in size
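Cells (2,000 per well) received 5-fluorouridine plus test compound or DMSO and were incubated 16 hr at 37 °C, 5% CO2. Luciferase activity was read by luminescence 30 min after ONE-Glo addition; signal suppression marked inhibition of damage-induced ELG1 function.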
MCF10A rerep – DNA re-replication induction in MCF 10a cells | MCF 10A DNA re-replication, Hoechst nuclear intensity, 48 h | Potency, µM (titrated, usually from 46.1 µM), actives largely listed as activators | hit rate 2.9% among 350,000 | AID 624296; note: nearly all actives have a fitted effect of over 50% in size
KB-V1 MDR tox – kills drug-selected multidrug resistant KB-V1 cells; Potency, µM (highest dose often 46.1 µM), hits mostly cytotoxic; hit rate 3.4% among 400,000; KB-V1 MDR cells viability, CellTiter-Glo, 72 h; note: nearly all actives have a fitted effect of over 60% in size
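Drug-selected KB-V1 cells, grown in DMEM lacking phenol red with 10% FBS, receive compound titrations; after three days at 37 degrees C, surviving cell ATP is quantified by CellTiter-Glo luminescence and responses normalized and curve-fitted.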
KB-3-1 tox – kills parental KB-3-1 adenocarcinoma cells. KB-3-1 viability, CellTiter-Glo ATP luminescence, 72 h. hit rate 1.4% among 400,000. Potency, µM (doses to about 46.1 µM), usual class: cytotoxic; note: nearly all actives have a fitted effect of over 60% in size
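Viability of parental KB-3-1 cells, measured by CellTiter-Glo luminescence, followed a 72 h incubation at 37 °C with pinned compounds in phenol-red-free DMEM containing 10% FBS.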
Hits are given with their value; 0 = inactive; ? = inconclusive; - = no result given. Only some compounds are listed: those with a hit (about 8.2% of all), similar ones and a draw of the others. Calls come from the whole dose curve; as a rule, active = well fitted curve in the direction sought with a large enough effect; inconclusive = small, poorly fitted or top-dose-only effect, or another doubt; inactive = no such curve, though single readings can be large; an effect the other way counts as inactive or inconclusive.

SMILES | SW480 rerep | ELG1 repair inh | MCF10A rerep | KB-V1 MDR tox | KB-3-1 tox
CN(Cc1ccccc1)C(=O)CSc1nc2c(c(C(F)(F)F)n1)CCc1ccccc1-2 | 0 | - | 0 | ? | 18µM
OC(CN1CCN(Cc2ccc3c(c2)OCO3)CC1)c1c[nH]c2ccccc12 (centres undefined) | ? | 13µM | ? | 0 | 0
CC1(C)CCCN(C(=O)N2c3ccccc3Sc3ccccc32)C1 | 0 | 0 | 13µM | 0 | 0
CC(Sc1nnc2ccccn12)C(=O)Nc1ncc(Cl)cc1Cl (centres undefined) | 0 | ? | 0 | 0 | 0
COc1cc(N(C)C)ccc1C=c1c2ccccc2n2c1cc(-c1ccccc1)[n+]2C | ? | - | 0 | ? | 1µM
C1=Cc2ccccc2/C1=C(\Cc1ccncc1)Oc1ccncc1 | - | - | - | 0 | ?
CCn1c(C)c(C)c2cc(C(=O)N3CCc4ccccc4C3)ccc21 | ? | ? | 3.7µM | ? | 13µM
Cc1ccc(C)c(S(=O)(=O)N2CCN(C(=O)CCNC(=O)c3ccc(Br)cc3)CC2)c1 | 0 | ? | ? | ? | 0
CCN1CCN(C(=O)CCc2nnc(CCc3ccccc3OC)o2)[C@@H](C)C1=O | 0 | 0 | 0 | 0 | 0
Cc1nc2cc(OCc3cc(C(=O)NC(C)c4cnn(C)c4)no3)ccc2s1 (centres undefined) | 0 | 0 | 0 | 10.3µM | 0
Cc1cccc(S(=O)(=O)c2c(N)n(Cc3ccco3)c3nc4ccccc4nc23)c1 | 0 | ? | ? | 18µM | ?
COc1ccccc1CN1CCN(C2CCN(C(=O)NC(C)C)CC2)C(=O)C1=O | - | - | - | ? | 0
CCOc1ccccc1OCCCC(=O)N(CC)CC(=O)Nc1ccc(NC(C)=O)cc1 | 0 | 0 | 0 | 0 | 0
C/C(=C\C(=O)c1ccc(Br)cc1)Nc1ccc(Cl)cc1 | 0 | ? | 0 | 0 | 0
CCn1c(C)nc2cc(S(N)(=O)=O)ccc21 | 0 | 0 | 13µM | 0 | 0
COc1ccc(OC)c(CN2C(=O)c3ccccc3C2c2nnnn2-c2c(C)cccc2C)c1 (centres undefined) | - | - | - | ? | 0
Cc1noc(C)c1C(=O)OCC(=O)NCc1ccc(Cl)cc1 | 0 | 0 | 0 | 0 | 0
CC(C)c1ccc(C(C(C(=O)c2ccccc2)N2CCOCC2)N2CCOCC2)cc1 (centres undefined) | 0 | - | 0 | 0 | 0
COc1ccc(/C=C/C(=O)NC2CCCCCCC2)cc1S(=O)(=O)N1CCOCC1 | - | 0 | ? | 23µM | ?
CCCn1c(=O)sc2cc(NC(=O)c3ccccc3OCC)ccc21 | - | - | - | 0 | 0
CN(CC(=O)Nc1ccccc1Br)C(=O)c1ccccc1-c1nc2ccccc2s1 | 0 | 21µM | 0 | 0 | 0
O=C(/C=C/Nc1cccc(C(F)(F)F)c1)c1ccc(Oc2ncccn2)cc1 | 0 | 0 | 0 | 21µM | 0
Cc1ccc(OC(C)C(=O)Nc2ccncc2)cc1C (centres undefined) | 0 | ? | 0 | 0 | ?
O=C(Nc1cc(S(=O)(=O)N2CCOCC2)ccc1N1CCCCC1)c1ccc(Cl)cc1 | 0 | 0 | 0 | 0 | 0
CC(C)(C)c1cc(C(=O)NNc2cc(C(F)(F)F)ccc2Cl)n(Cc2ccccc2)n1 | 0 | ? | 21µM | ? | ?
SMILES | SW480 rerep | ELG1 repair inh | MCF10A rerep | KB-V1 MDR tox | KB-3-1 tox
COC(=O)Nc1nc2ccc(-c3n[nH]c(=O)c4ccccc34)cc2[nH]1 | 0 | ? | 0 | 0 | 15µM
Cc1cc(C)c(C#N)c(SCc2ccc(F)cc2)n1 | 0 | 0 | 0 | ? | 0
COc1ccccc1-c1nn2c(-c3ccccc3Cl)nnc2s1 | - | 0 | - | - | -
Cc1ccc(SCc2ccc(C(=O)Nc3cccc([N+](=O)[O-])c3)cc2)cc1 | 8.2µM | 0 | 4.1µM | 0 | 0
Cc1ccc(CSc2nc3ccncc3n2Cc2nc(-c3ccc(Cl)cc3)oc2C)cc1 | - | - | - | 0 | 0
CN(C)CCNc1ccc(-c2nn(C)c(=O)c3ccccc23)cc1[N+](=O)[O-] | 0 | ? | 0 | 23µM | ?
CCOc1ccc(NC(=O)N2CCOc3ccccc32)cc1 | - | - | - | 0 | 0
O=C(Nc1ccccc1)/C(=C\c1ccc2c(c1)OCO2)NC(=O)c1ccco1 | ? | 0 | 9.2µM | 0 | 0
O=C1NC[C@@H](CCCCN2C[C@H](Cc3ccc(O)cc3)N(CCc3ccc(O)cc3)C(=O)C2=O)N(CCc2ccccc2)C1=O | - | - | - | 0 | 0
CCCCN1C(=O)C(CC(=O)NCc2ccco2)CC(C(=O)N2CCOCC2)=C1C (centres undefined) | - | - | - | 0 | 0

Source: PubChem BioAssay
